Experimental data from the supplement of paper PMC11219838.
Values without a mark were called inactive.

System: Caenorhabditis elegans dauer (daf-2(e1370))
Experiment: proportion of mobile C. elegans dauer larvae relative to DMSO control (fraction of DMSO control); higher = more viable, less nematicidal, active = 0.63 or less; extreme values may be limits of the assay
Details: 60 µM; 5 days; temperature: 20 °C
Method: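 DODA library (846 commercial 1,3,4- and 1,2,4-oxadiazole compounds plus commercial nematicide controls) screened at a single dose of 60 µM (0.6% DMSO) in 96-well plates, two biological replicates. Read-outs: C. elegans N2 L1 survival/reproduction score at day 6, 20 °C (0: 0-10 worms, 1: 11-20, 2: 21-50, 3: >50, 4: overgrown/starved). C. elegans daf-2 dauer, D. dipsaci and M. hapla J2 mobility at day 5, 20 °C, and P. penetrans mobility at day 5, 20 °C, each relative to DMSO controls. M. hapla egg hatching at day 12, 25 °C, relative to the mean of 8 DMSO wells on the same plate.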

| Structure (SMILES) | proportion of mobile C. elegans dauer larvae |
| --- | --- |
| Cc1cc(OCc2nc(-c3cccnc3)no2)cc(C)c1Br | 1 |
| Clc1ccc(OCc2nc(-c3ccncc3)no2)cc1 | 0.645 |
| COc1ccc(-c2nc(-c3ccc(Cl)cc3)no2)cc1 | 1 |
| CCOc1ccccc1-c1nc(-c2ccc(F)cc2)no1 | 1 |
| Cc1cc(OCc2nc(-c3ccncc3)no2)ccc1Cl | 1 |
| Cc1cccc(-c2noc(-c3cc(Cl)ccc3Cl)n2)c1 | 1 |
| Fc1ccc(-c2nc(-c3ccc(Cl)cc3)no2)cc1 | 1 |
| COc1ccc(-c2nnc(SCC(=O)Nc3cccc(Cl)c3Cl)o2)cc1 | 1 |
| Cc1ccc(-c2nnc(SCc3ccc(Br)cc3)o2)cc1 | 1 |
| CCc1ccc(NC(=O)CSc2nnc(-c3ccc(Cl)cc3Cl)o2)cc1 | 1 |
| O=C(Nc1ccccc1-c1nc(-c2cccnc2)no1)c1ccccc1Cl | 1 |
| COc1cccc(-c2noc(COc3ccc4ccccc4c3)n2)c1 | 1 |
| Cc1nnc(CSc2nnc(-c3ccc(Cl)cc3)o2)o1 | 1 |
| COc1ccc(-c2noc(-c3ccccc3C(=O)Nc3cccc(C)c3C)n2)cc1 | 1 |
| O=C(Nc1cccc(-c2noc(-c3cccnc3)n2)c1)c1cccs1 | 1 |
| COc1ccccc1-c1nc(-c2ccc(C)cc2)no1 | 1 |
| Cc1ccccc1-c1noc(COc2ccccc2)n1 | 1 |
| Cc1cccc(OC(C)c2nc(-c3cccnc3)no2)c1 (stereo not given) | 1 |
| Cc1ccccc1OCc1nc(-c2cccc(C(F)(F)F)c2)no1 | 1 |
| Cc1cc(OCc2nc(-c3ccncc3)no2)cc(C)c1Cl | 1 |

| Structure (SMILES) | proportion of mobile C. elegans dauer larvae |
| --- | --- |
| COc1cccc(-c2noc(COc3ccccc3C)n2)c1 | 1 |
| CCOc1ccc(-c2nc(-c3ccc(Cl)cc3)no2)cc1 | 1 |
| Cc1ccc(-c2nnc(SCC(=O)NCCc3ccccc3)o2)cc1 | 1 |
| Cc1ccc(OCc2nc(-c3ccc(Cl)cc3)no2)cc1C | 1 |
| CCc1ccc(C(=O)Nc2ccccc2-c2nc(-c3ccncc3)no2)cc1 | 1 |
| Cc1cc(C)cc(NC(=O)CSc2nnc(-c3ccccc3)o2)c1 | 1 |
| Cc1ccc(NC(=O)CSc2nnc(-c3ccc(C(C)(C)C)cc3)o2)c(C)c1 | 1 |
| Cc1ccc(C)c(-c2nc(-c3ccc(Cl)cc3)no2)c1 | 1 |
| COc1ccccc1-c1nnc(SCc2ccccc2C#N)o1 | 1 |
| Cc1cccc(-c2noc(-c3ccc(Br)cc3)n2)c1 | 1 |
| COc1ccc(Cl)cc1-c1noc(-c2ccc(Cl)cc2)n1 | 1 |
| COc1ccc(-c2noc(COc3ccccc3C)n2)cc1 | 1 |
| Cc1ccc(-c2nnc(SCC(=O)Nc3c(C)cc(C)cc3C)o2)cc1 | 1 |
| O=C(c1ccccc1-c1nc(-c2ccc(F)cc2)no1)N1CCCC1 | 1 |
| CC(=O)Nc1ccc(NC(=O)c2ccccc2-c2nc(-c3cccc(C)c3)no2)cc1 | 1 |
| Cc1cccc(-c2noc(-c3cccc(Cl)c3)n2)c1 | 1 |
| O=C(CSc1nnc(-c2ccccc2)o1)Nc1cccc(Cl)c1 | 1 |
| CCOc1cc(-c2nc(-c3ccc(OC)cc3)no2)cc(OCC)c1OCC | 1 |
| COc1ccc(NC(=O)CSc2nnc(-c3ccc(Br)cc3)o2)cc1 | 1 |
| COc1ccccc1-c1nnc(SCc2ccc(F)cc2)o1 | 1 |
